Compound activity as filed in PubChem.
KDM5B inhibitor – blocks human KDM5B histone demethylase activity; Q9UGL1; KDM5B demethylase, FDH-coupled NADH fluorescence (FDH is formaldehyde dehydrogenase); Potency, µM (doses to about 57.7 µM), hits mostly inhibitors; 2.6% of 220,000 active; AID 1347165; active = well fitted inhibition curve with a large enough effect; also: 0% is about no effect; nearly all actives have a fitted effect of over 70% in size
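KDM5BΔAP (200 nM final) in 50 mM HEPES pH 7.5, 0.01% Tween-20 was preincubated 10 min at RT with compound over a concentration range. Substrate mix (H3K4me3 12.5 µM, α-KG 25 µM, Fe²⁺, ascorbate, NAD⁺, FDH) was added, and NADH fluorescence change over 30 min gave dose-response curves.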
* hit, by the source's call; i = inactive. This is one part of a sample in which hits are shown more often than they occur. Potency is read from the fitted curve at half-maximal effect.

SMILES	KDM5B inhibitor
Cc1cc(C)cc(NC(=O)C(Sc2nnc(-c3ccoc3C)o2)c2ccccc2)c1 (stereo not given)	i
Cc1cccn2c(=O)cc(COc3cccc(NC(=O)c4cccc(Cl)c4)c3)nc12	i
O=C(NCC1Cn2cccc2C(=O)N1Cc1ccccc1)c1cn[nH]c1-c1ccccc1 (stereo not given)	i
COc1ccccc1Cn1ccn2nc3c(c2c1=O)CCCC3	i
COc1cccc(-c2cc(C(=O)NCc3cccnc3)c3c(c2)N(C)CCO3)c1OC	35µM*
O=C(c1cccc(F)c1)N1CCN(c2cc(-c3cccs3)[nH]n2)CC1	i
COC(=O)[C@@H]1Cc2ncn(Cc3ccc(Cl)cc3)c2CN1S(=O)(=O)Cc1ccccc1	i
CC(C)c1noc(-c2ccccc2OCC(=O)Nc2ccccc2[N+](=O)[O-])n1	i
O=C(c1ccncc1)N1CCC2(CC1)CC(N(Cc1ccccc1)C1CC1)CCO2 (stereo not given)	i
c1cc(-c2cc3c(ccn3Cc3ccncc3)c(N3CCOCC3)n2)cc(N2CCOCC2)c1	20µM*
O=C(Nc1cccc(F)c1)[C@@H](c1ccccc1)N1Cc2ccccc2C1=O	i
COC(=O)N1CCCC2(C1)C(=NC1CCCCC1)NC(=O)N2c1cccnc1 (stereo not given)	i
CCOC(=O)c1[nH]c(C)c(C(=O)OC(C)C(C)=O)c1C (stereo not given)	i
CC(=O)Nc1ccc(CN2CCC3(CC2)CNC(=O)c2ccccc2O3)cc1	i
Cc1ccc(N2CCN(C(=O)c3c(C)oc4ncn(C)c(=O)c34)CC2)c(C)c1	i
CCN(C)C(C)C(=O)N1CCc2onc(-c3ccc(C(F)(F)F)cc3)c2C1 (stereo not given)	i
CN1CCN(C(=O)c2ccc3nccn3c2)CC1	i
Cc1nc(CNC(=O)c2cn[nH]c2-c2ccccc2)cc(=O)[nH]1	i
CCN(CC)C(=O)c1ccccc1OCc1nc(-c2ccc(C)cc2)no1	i
COc1cc(CNc2nccc3c(=O)cc(N4CCOCC4)oc23)cc(OC)c1	28µM*
O=C1CCN(Cc2cccc(OC(F)(F)F)c2)CCCCCCN1	i
COc1ccc(CN2CCCCC23Cc2ccccc2CNC3=O)cc1 (stereo not given)	i
CCc1cc(C(=O)N2CCOCC2CC(=O)N2CCSCC2)cs1 (stereo not given)	i
CC(C)CN1CCN(C(=O)CCC[C@H]2NC[C@@H]3C[C@H]2CN(Cc2ccccc2)C3)CC1	6.3µM*
O=C(N[C@H]1CCN2C(=O)c3cc(-c4ccc(Cl)cc4)ccc3NC(=O)[C@H]12)c1cccs1	32µM*
SMILES	KDM5B inhibitor
Cc1nccn1CCc1nc2cc(NC(=O)C3CCCCC3)ccc2n1C	i
CC(=O)NC1CCCc2c1[nH]c1ccc(Cl)cc21 (stereo not given)	i
CC1(C(=O)NCc2cccc(Cl)c2)CCc2cnc(N3CCOCC3)nc21 (stereo not given)	35µM*
COc1ccccc1OCCNC(=O)c1ccc(Cn2ccn3nc4c(c3c2=O)CCCC4)cc1	25µM*
Cc1ccc(C)c(C(=O)N2CC(c3nnc(-c4ccncc4)o3)C3(CCOCC3)C2)c1 (stereo not given)	i
CC(C)CC(=O)N1CCC2(CC1)OCC(C(=O)N1CCOCC1)N2C(=O)c1ccccc1 (stereo not given)	i
C#CCCN1CCN(C(=O)CCc2ncc(-c3ccc(C)cc3)o2)CC1	i
CCC(C)(CC(=O)O)CC(=O)O	i
COc1ccc(C(=O)NCCc2ncc(C)n2C2CC2)cn1	i
COc1cccc(CN2CCNc3cc(Nc4cccnc4)ncc3C2)c1	i
CCc1ccc(C(C)NC(=O)CSc2nnc(C3CC3)n2CC(N)=O)cc1 (stereo not given)	i
COCc1ccc(CN2CCC(Oc3ccc(C(=O)NC4CCCC4)cc3Cl)CC2)o1	i
CC(=O)NC1(C)CCN(Cc2cccc(-c3cccc4ncccc34)c2)C1 (stereo not given)	40µM*
O=C(c1ccc2ccccc2n1)N1CCN(C(=O)N2CC3CC(C2)[C@H]2CCCC(=O)N2C3)CC1 (stereo not given in full)	i
COCC(=O)N[C@@H]1C=C[C@@H](c2c(C)nn(-c3ccc(C(C)(C)C)cc3)c2C)C1	i
COCCn1c(C(=O)NCc2cccnc2)nc2ccccc2c1=O	i
Cn1c(CO[C@H]2CN(Cc3cnc4ccccc4c3)C[C@H]2F)nc2ccccc21	i
COc1ccc2oc(=O)c(C(=O)NCc3ccc(C)cc3)cc2c1	i
CCN(CC)Cc1ccc(C(=O)NC)o1	i
Cc1ccc(CN2CC[C@H](c3nnc(-c4cccnc4)o3)C2)cc1	i
CC1CCC(NC(=O)c2cc3c(Cl)nc4ccccc4c3s2)CC1 (stereo not given)	i
N#CCc1ccc(OCc2ccccc2N)cc1	i
O=C(NCc1ccc(NC(=O)C2CC2)cc1)c1ccccc1CCc1ccccc1	i
O=C(NCc1cccs1)c1nc(-c2cccc(C(F)(F)F)c2)c2cnccn12	16µM*
